D2 antag: HTS Assay for Allosteric Antagonists of the Human D2 Dopamine Receptor: Primary Screen for Antagonists; D(2) dopamine receptor (Homo sapiens), P14416; HEK293 TREx D2 cells, calcium flux, dopamine EC80; inhibition, % at 10 µM; actives 2% (n = 340,000); AID 485344, 2010; in the data active = inhibition above about 30%; inactive = below that, where a call was filed
Target sequence (P14416 whole entry, looked up): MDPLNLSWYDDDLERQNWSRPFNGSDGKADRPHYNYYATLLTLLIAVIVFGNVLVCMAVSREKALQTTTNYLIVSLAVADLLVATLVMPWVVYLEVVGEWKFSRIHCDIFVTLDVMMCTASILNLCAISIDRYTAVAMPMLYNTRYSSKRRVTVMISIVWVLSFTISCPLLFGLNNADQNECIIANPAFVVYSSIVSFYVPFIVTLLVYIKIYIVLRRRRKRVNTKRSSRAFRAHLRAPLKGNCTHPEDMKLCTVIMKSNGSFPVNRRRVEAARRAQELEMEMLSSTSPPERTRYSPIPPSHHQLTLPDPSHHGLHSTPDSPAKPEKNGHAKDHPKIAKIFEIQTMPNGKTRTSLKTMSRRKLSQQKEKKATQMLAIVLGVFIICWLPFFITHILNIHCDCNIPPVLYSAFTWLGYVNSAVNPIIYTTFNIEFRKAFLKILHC
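Compounds are added to dye-loaded, induced HEK293 T-REx cells coupled to calcium release via D2; after a 3 min kinetic read an EC80 dopamine stimulus is given and fluorescence is recorded for 3 more min.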
D2 ag-1: Beta-Arrestin HTS for Positive Allosteric Modulators of the Human D2 Dopamine Receptor: Agonists; D(2) dopamine receptor (Homo sapiens), P14416; DiscoveRx PathHunter D2 beta-arrestin, luminescence, 90 min; 100% = 57 uM dopamine signal; activation, % (concentration not given with the values); actives 0.084% (n = 360,000); in the data active = activation above about 40%; inconclusive = between about 15% and that limit
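Agonist mode: compounds alone added to overnight-plated D2 PathHunter cells for 90 min at 37 C, with 57 uM final dopamine (EC100) defining full response. Beta-arrestin recruitment detected by chemiluminescent reagent, read after 1 h at ambient temperature.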
D2 ag-2: HTS Assay for Allosteric Agonists of the Human D2 Dopamine Receptor: Primary Screen for Agonists; activation, % at 2 µM; HEK293 T-REx D2 cells, calcium flux agonist mode; AID 485358, 2010; D(2) dopamine receptor (Homo sapiens), P14416; actives 0.53% (n = 340,000);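 active = activation over 3 SD above normal in the single-dose calcium agonist read, cut at about 30% in these data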
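Agonism scored from kinetic calcium signal (1 read/sec, 180 s) following compound pin transfer, after a 10 s baseline. Cells: HEK293 Trex line expressing inducible D2 receptor coupled to calcium, dye-loaded after overnight culture at 30 C.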
D2 PAM-1: Beta-Arrestin HTS for Positive Allosteric Modulators of the Human D2 Dopamine Receptor: Potentiators. D(2) dopamine receptor (Homo sapiens), P14416. DiscoveRx D2 beta-arrestin cells, luminescence, 90 min; 100% = 57 uM dopamine signal. potentiation, % (concentration not given with the values). actives 0.23% (n = 360,000). AID 624464, 2012; in the data active = potentiation above about 50%; inconclusive = mostly about 30% to 49%
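PathHunter beta-arrestin assay in DiscoveRx D2 cells. Compounds were added with an EC20 of dopamine (50 nM final) for 90 min at 37 deg C. Luminescence was read 1 h after detection reagent, with 57 uM dopamine as the EC100 control.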
D2 PAM-2: HTS Assay for Positive Allosteric Modulators of the Human D2 Dopamine Receptor: Primary Screen for Potentiators; HEK293 T-REx D2, calcium flux, EC20 dopamine potentiation; potentiation, % at 10 µM; actives 0.34% (n = 340,000);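 active = potentiation over 3 SD above the plate norm, cut at about 30% in these data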
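Cells plated with tetracycline inducer and held overnight at 30 C; calcium dye loaded 30–90 min at room temperature; baseline taken, compound added and read 180 s; EC20 dopamine then added and read 180 s.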
Of the large screens only hits and unclear results are named; the others gave an inactive call. Only some compounds are listed: those with a hit (about 2.4% of all), similar ones and a draw of the others.

O=C(NCCC1CCCCN1S(=O)(=O)c1ccccc1)C(=O)NCCN1CCOCC1 (configuration not stated)	none
COc1cccc(-c2nc(CS(=O)(=O)CC(=O)NC3CC3)c(C)o2)c1	none
CC(C)OCC(O)CN1CCC(Cc2ccccc2)CC1 (configuration not stated)	none
CC(=O)NC(c1cc(Cl)c2cccnc2c1O)C(C)C (configuration not stated)	none (no result: D2 ag-1, D2 PAM-1)
COc1ccc(C(=O)NNC(=O)COc2ccc(Cl)cc2C)cc1S(=O)(=O)N1CCOCC1	D2 antag 33
O=C(Nc1nncs1)c1ccc(Br)c(S(=O)(=O)N2CCCC2)c1	D2 antag 56
Cc1ccccc1-c1cc2nc(Oc3cccc4ccccc34)n(C)c(=O)c2s1	none (no result: D2 antag, D2 ag-2, D2 PAM-2)
O=C(OCc1ccccc1)C1=[N+]([O-])OC(C(=O)OCc2ccccc2)C1c1c[nH]c2ccccc12 (configuration not stated)	D2 PAM-1 63
S=c1[nH]nc(C2CCCCC2)n1/N=C/c1ccc(Cl)cc1	none
CCCn1c(SCC(=O)c2ccc3c(c2)OCCO3)n[nH]c1=O	none
COC(=O)c1c(NC(=O)CN2CCN(c3ccccc3)CC2)c2c(C)cccc2n1C	none
CN(CC(=O)NC(=O)NCc1ccccc1)CC(=O)Nc1ccc(Cl)c(C(F)(F)F)c1	D2 antag 35.2
CN(Cc1c(C(=O)N/N=C/c2ccc(F)cc2)nnn1-c1nonc1N)C1CCCCC1	none
COC(=O)c1ccc(/C=C(\C#N)C(=O)NC(C)c2ccccc2)cc1 (configuration not stated)	none
CO/N=C/NC(=O)NOCc1ccc(Cl)cc1Cl	none
O=C(CCc1ccc(S(=O)(=O)N2CCOCC2)cc1)N/N=C/c1ccc(O)c(O)c1O	D2 ag-1 inconclusive, D2 PAM-1 82
COc1cccc(N2CCN(C(=O)c3ccc4c(=O)n(CCc5ccccc5)c(=O)[nH]c4c3)CC2)c1	none (no result: D2 antag, D2 ag-1, D2 PAM-1)
Cc1ccc(NC(=O)C(C)OC(=O)/C=C/c2ccccc2)cc1S(=O)(=O)N1CCOCC1 (configuration not stated)	D2 PAM-2 41
Cc1c(C)c2ccc(OC(C)C(=O)N3C[C@H]4C[C@@H](C3)c3cccc(=O)n3C4)c(C)c2oc1=O (some centres not stated)	none
c1ccc(-c2ccccc2OCCCN2CCCCCC2)cc1	D2 antag 56
COC(=O)c1ccccc1NC(=O)CSc1nnc(-c2ccc(C)cc2)o1	D2 PAM-2 31 (no result: D2 ag-1, D2 PAM-1)
CCOC(=O)c1cccc(Nc2ncnc3ccccc23)c1	D2 PAM-2 34.1
CCc1cccc(OCC(=O)Nc2ccc(C)c(S(=O)(=O)N3CCCCCC3)c2)c1	D2 antag 31
CC1CCCN(CCCOc2ccc(Cl)cc2Br)C1 (configuration not stated)	none
COc1ccc(-n2nc(C(=O)NCc3ccc(F)cc3)c3c4ccccc4n(C)c3c2=O)cc1	none (no result: D2 antag, D2 ag-1, D2 PAM-1)
CC(C)c1ccc(S(=O)(=O)N2CCN(CC(O)CN3CCOCC3)CC2)cc1 (configuration not stated)	none
CC(C)c1ccc(NC(=O)c2ccc(CN3CC(=O)N4CCCCC4C3=O)cc2)cc1 (configuration not stated)	none (no result: D2 antag, D2 ag-1, D2 PAM-1)
O=C(NCc1cccnc1)c1ccc(-c2cc(Cl)ccc2Cl)o1	D2 antag 50
CCN(c1ccccc1)S(=O)(=O)c1nnc(NC(=O)c2ccccc2OC)s1	none
O=C(NCc1ccco1)c1cccc2c1C(=O)N(C1CCCCC1)C2	D2 PAM-2 35.3
Cc1nn(C)c(C)c1S(=O)(=O)N1CCC(C(=O)NC2CCCCCC2)CC1	D2 antag 33
CCn1cc2nc(SCC(=O)Nc3cccc(Cl)c3C)n(Cc3ccc(Cl)cc3)c(=O)c2n1	none (no result: D2 antag, D2 ag-1, D2 PAM-1)
O=C(COC(=O)Cc1ccsc1)Nc1ccccc1	none
O=C(COC(=O)c1ccc(O)cc1O)Nc1ncc(Cl)cc1Cl	D2 antag 31
COc1cc(C(=O)ON=C2C=C(C)C(=O)C(C)=C2)cc(OC)c1OC	D2 PAM-1 64
O=C1COc2ccc(C(=O)COC(=O)c3ccccc3[N+](=O)[O-])cc2N1	none (no result: D2 antag, D2 ag-2)
CCCCn1c(N)c(N(Cc2ccccc2OC)C(=O)c2ccc([N+](=O)[O-])s2)c(=O)[nH]c1=O	D2 ag-1 inconclusive, D2 PAM-1 50.3
CC(C)(O)C#Cc1ccc(CN2CCN(C3CCCCC3)C(CCO)C2)cc1 (configuration not stated)	none
O=C1CSc2ccc(C(=O)NCC(c3ccco3)N3CCCCC3)cc2N1 (configuration not stated)	D2 antag 36
O=S(=O)(c1ccc(-c2csc(-c3cccnc3)n2)cc1)N1CCCCC1	D2 antag 37
CCN1C(=O)/C(=C/C=C2/Sc3ccc4ccccc4c3N2CCO)SC1=S	none
Cc1nn(C)c(C)c1S(=O)(=O)N1CCC(C(=O)NCCC2=CCCCC2)CC1	D2 antag 30
COC(=O)[C@@]1(Cc2ccc(F)cc2)[C@H]2c3cc(C(=O)N4CCCC4)n(CCc4ccc(O)c(O)c4)c3C[C@H]2CN1C(=O)c1ccccc1	D2 antag 96, D2 ag-2 87 (no result: D2 ag-1, D2 PAM-1)
CC(=O)N(C)/C=C1\Sc2ccccc2C1=O	none
Cc1ccc(C(=O)O/N=C/c2c(N3CCOCC3)n(C)c3ccccc23)cc1	D2 ag-1 inconclusive, D2 PAM-1 85.2
CCOc1ccc(Cl)cc1C1=CC(=O)C[C@H](c2ccc(OC)cc2)C1	none (no result: D2 antag, D2 ag-2)
O=C(CCl)Nc1ccccc1C(=O)NCc1ccccc1	none
CCn1c(CCNS(=O)(=O)c2ccccc2Br)nnc1SC	none
Cc1c(Cl)ccc2sc(N3CCN(C(=O)CS(=O)(=O)c4ccccc4)CC3)nc12	none (no result: D2 antag, D2 ag-1, D2 ag-2, D2 PAM-1)
CC(=O)N1CCOc2ccc(S(=O)(=O)Nc3ccc(C)cn3)cc21	none
COC(=O)C(C(=O)OC)[C@@H]1C=C[C@H](C[N+](=O)[O-])N(C(C)=O)C1	none (no result: D2 antag, D2 ag-2, D2 PAM-2)
COC(=O)NC(=S)Nc1ccc(Oc2ccc(Cl)cc2)c(Cl)c1	none
CCC(C)Oc1ccc(/C=C/c2[nH]c(=O)[nH]c(=O)c2[N+](=O)[O-])cc1OC (configuration not stated)	D2 PAM-2 34
COc1cc(OC)cc(C(=O)O/N=C(\N)c2ccncc2)c1	D2 ag-1 inconclusive, D2 PAM-1 110.8
Cc1ccc(CC(=O)NCc2cccnc2)cc1	D2 antag 67 (no result: D2 ag-1, D2 PAM-1)
COc1ccc(N(CC(=O)Nc2c(C)n(C)n(-c3ccccc3)c2=O)S(=O)(=O)c2ccc(C)cc2)cc1OC	D2 antag 35
